Assay outcomes as filed in PubChem.
Rows were chosen to be rich in hits. Some 5.7% of all compounds tested hit in one or more screens of this group.
KDM4E inh: inhibitors of human JMJD2E histone demethylase. AID 2147. Potency, µM (top dose mostly 57.1 µM), for the others: at the top dose activity change, negative = inhibition, most hits filed as inhibitors. JMJD2E catalytic domain, FDH-coupled NADH fluorescence (FDH is formaldehyde dehydrogenase). 230,000 tested, 1.6% active; active means well fitted inhibition curve with a large enough effect, not every such curve was filed as active; inconclusive means small, poorly fitted or top-dose-only effect, or another doubt; inactive means no such curve, though single readings can be large or run the other way;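 further: potency means the concentration at half of the fitted maximal effect; 0% = wells with enzyme and -100% = buffer wells without enzyme; nearly all actives have a fitted effect of over 50% in size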
L3MBTL1 inh: inhibitors of human L3MBTL1. 230,000 tested, 0.66% active. Potency, µM (doses to about 57.1 µM), for inactives: at the highest dose activity, negative = inhibition, hits mostly inhibitors. AlphaScreen L3MBTL1–H3K9me1 peptide binding. AID 485360; further: potency means the concentration at half of the fitted maximal effect; on the % scale 0 is the no-effect control and ±100 the full control effect; nearly all actives have a fitted effect of over 60% in size
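L3MBTL1 50 nM + b-AHA-H3(1-15)K9me1 75 nM, 30 min RT; compound added, 30 min RT; streptavidin donor/Ni-chelate acceptor beads 10 ug/mL each final, 30 min RT dark; AlphaScreen read.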
HP1b binding inh: inhibitors of HP1-beta chromodomain binding to methylated histone tails; 390,000 tested, 0.56% active; AID 540317; P83916; Potency, µM (doses to about 114 µM), for inactives: top-dose activity change, negative = inhibition, actives largely listed as inhibitors; AlphaScreen HP1-beta / biotin-H3K9me3 peptide binding; further: potency means the concentration at half of the fitted maximal effect; nearly all actives have a fitted effect of over 70% in size
Target sequence (P83916 whole entry, looked up): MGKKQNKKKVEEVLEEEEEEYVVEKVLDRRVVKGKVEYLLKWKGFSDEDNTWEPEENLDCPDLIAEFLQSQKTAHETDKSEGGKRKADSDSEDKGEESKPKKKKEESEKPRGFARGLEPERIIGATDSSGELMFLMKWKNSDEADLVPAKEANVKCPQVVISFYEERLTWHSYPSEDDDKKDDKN
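AlphaScreen: HP1-beta (50 nM) preformed 30 min with biotin-H3(1-18)K9me3 peptide (50 nM) in PBS pH 7.4, 0.01% Tween-20. Compound added for 30 min at RT, then streptavidin donor/nickel chelate acceptor beads (10 ug/mL) for 30 min.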
BAZ2B inh: BAZ2B (human) inhibition; AlphaScreen BAZ2B-H3K14Ac peptide displacement; 360,000 tested, 4.4% active; Potency, µM (doses to about 114 µM), without a hit: at the top dose activity change, negative = inhibition, actives largely listed as inhibitors; further: potency means the concentration at half of the fitted maximal effect; on the % scale 0 is the no-effect control and ±100 the full control effect; nearly all actives have a fitted effect of over 60% in size
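In this displacement format the biotinylated H3(5-23) peptide acetylated at Lys14 serves as ligand at 50 nM, with BAZ2B at 50 nM in PBS pH 7.4 containing 0.01% Tween-20. Donor and acceptor beads are 10 ug/mL final.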
JMJD2A Tudor: blocks the human JMJD2A Tudor domain; AlphaScreen JMJD2A-Tudor / H3K4me3 peptide binding; O75164; Potency, µM (series often up to 114 µM), for inactives: at the top dose activity change, negative = inhibition, usual class: inhibitors; 390,000 tested, 4.4% active; AID 504339; further: potency means the concentration at half of the fitted maximal effect; on the % scale 0 is the no-effect control and ±100 the full control effect; nearly all actives have a fitted effect of over 50% in size
PI5P4K alpha inh: blocks human PI5P4K alpha kinase activity; P48426; PI5P4Kalpha enzyme, ADP-Glo luminescence, 60 min; stronger effect = lower value; max response, %; 330,000 tested, 1.2% active; AID 652105; active means max response of -50% or lower; inconclusive means between -30% and -50%; inactive means -30% or higher; further: value at the top dose of about 77 µM; on the % scale 0 is the no-effect control and ±100 the full control effect
Target sequence (P48426 whole entry, looked up): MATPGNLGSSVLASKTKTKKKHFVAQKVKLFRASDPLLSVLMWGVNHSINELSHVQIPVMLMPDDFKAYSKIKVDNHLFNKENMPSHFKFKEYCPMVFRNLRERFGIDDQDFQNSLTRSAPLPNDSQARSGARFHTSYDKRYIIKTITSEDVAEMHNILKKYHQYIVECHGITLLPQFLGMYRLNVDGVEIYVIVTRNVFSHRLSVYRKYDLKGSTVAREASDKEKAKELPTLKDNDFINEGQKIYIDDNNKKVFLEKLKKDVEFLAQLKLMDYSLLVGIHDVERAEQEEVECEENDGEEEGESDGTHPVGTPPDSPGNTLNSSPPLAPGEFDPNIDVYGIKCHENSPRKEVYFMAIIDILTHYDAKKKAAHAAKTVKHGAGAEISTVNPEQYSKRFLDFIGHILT
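PI5P4Kalpha ADP-Glo assay; 5 microM ATP final; 60 min RT reaction; HEPES pH 7.4/EGTA/CHAPS, 5% DMSO; controls lacking substrate or enzyme; luminescent end-point.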
Active calls of the source: *; ? = inconclusive; nt = no result given; ! = not confirmed by another sample; [ ] = dose if it differs, or a comment. Unless noted, the call rests on the fitted dose curve; in most records, active means well fitted inhibition curve with a large enough effect; inconclusive means small, poorly fitted or top-dose-only effect; inactive means no such curve, though single readings can be large or run the other way.

SMILES | KDM4E inh | L3MBTL1 inh | HP1b binding inh | BAZ2B inh | JMJD2A Tudor | PI5P4K alpha inh
O=c1c2cc(O)c(O)cc2oc2cc(O)c(C3OC(CO)C(O)C(O)C3O)c(O)c12 (configuration not stated) | ? | 3.2µM* | ? | 13µM* | 7.9µM* | 1
CCOc1ccccc1NC(=O)Cn1c(=O)n(-c2ccc(C)c(C)c2)c(=O)c2c(C)c(C(=O)N(C)C)sc21 | nt | nt | 45% | 17% | -29% | nt
O=C1Nc2cc(C(=O)NCCCN3CCCC3)ccc2S/C1=C/c1cccc(Cl)c1 | nt | nt | nt | nt | nt | -51*
C(=N\Nc1nc2ccccc2[nH]1)/c1cccc2cccnc12 | 25µM* | ? | 10% | 7.1µM* | 14µM* | -7
Cc1ccc(C(=O)N/N=C/c2nc3ccccc3n2C)cc1 | ? | -1% | 47% | ? | 63µM* | nt
OC[C@H]1O[C@H](OC[C@H]2O[C@H](OC[C@H]3O[C@H](O[C@]4(CO)O[C@H](CO)[C@@H](O)[C@@H]4O)[C@H](O)[C@@H](O)[C@@H]3O)[C@H](O)[C@@H](O)[C@H]2O)[C@H](O)[C@@H](O)[C@H]1O | nt | -2% | 18% | 11% | -19% | 12
CC1=NN(c2ccc(C)c(C)c2)C(=O)/C1=C\C=C\c1ccc([N+](=O)[O-])o1 | -19% | ? | ? | ? | ? | -52*
COc1cc(/C=N/NC(=O)c2c(C)nc3ccc(Cl)cn23)cc(OC)c1OC | nt | -8% | 157% | ? | 22µM* | -28
COc1cccc(C(=O)O/N=C(\N)c2ccccn2)c1 | nt | 1% | 26% | -28% | -12% | -73*
Cc1cc(NS(=O)(=O)c2ccc(NC(=O)CCSc3ccc(F)cc3)cc2)nc(C)n1 | -1% | 3% | 49% | -11% | 7% | 6
CSc1ccccc1C(=O)Nc1cc2c(cc1C(=O)O)OCCCO2 | nt | nt | 1% | -27% | 22µM* | -1
CC(=O)Nc1ccc2c(=O)n(-c3ccccc3)sc2c1 | nt | nt | nt | nt | nt | -105*
C[N+]12CCCCC1C(COC(=O)c1ccc3c(c1)OCO3)CCC2 (configuration not stated) | 22µM* | nt | ? | ? | 20µM* | nt
O=C(NC1CCCC1)O[C@@H]1C(=O)c2cc(Br)ccc2O[C@H]1c1ccc2c(c1)OCO2 | -5% | nt | nt | nt | nt | nt
Cc1c(C)n(CC(O)CNCCO)c2ccccc12 (configuration not stated) | ? | 4% | ? | 45µM* | 13µM* | 5
O=[N+]([O-])c1ccccc1/C=N\N1CCN(Cc2ccccc2Cl)CC1 | nt | -37% | ? | 28µM* | 35µM* | 10
Cc1ccc(CNCC(=O)Nc2cccc(S(=O)(=O)NC3=NCCCCC3)c2)cc1 | ? | 5% | ? | ? | 7.9µM* | 0
C#CCOCCOCCOCCNc1nc(N2CCN(C(=O)CCCCCCCCCCNC(=O)[C@H]([C@@H](C)CC)n3cc(CCCCCN)nn3)CC2)nc(N2CCN(C(=O)CCCCCCCCCCNC(=O)[C@H](CCCCN)n3cc(CCCC(=O)O)nn3)CC2)n1 | nt | 21% | 11% | ? | ? | ?
Cc1ccc(-n2ncc3c(N4CCN(C)CC4)ncnc32)cc1Cl | nt | nt | 43% | -1% | -29% | nt
CCc1ccccc1N(C)C(=O)c1sc2nc3n(c(=O)c2c1C)CCCCC3 | nt | nt | 40% | -26% | -13% | nt
COC(=O)c1ccccc1NC(=O)CC(NCc1ccccc1)C(=O)O (configuration not stated) | nt | nt | 21% | nt | 28µM* | nt
COC(=O)c1ccccc1NC(=O)COC(=O)c1ccccc1N=Nc1ccc(N(C)C)cc1 | -3% | 10µM* | ? | 8.9µM* | 32µM* | -3
CCOC(=O)C1(C)C=C(Nc2ccc(O)cc2)C(=O)N1c1ccc(O)cc1 (configuration not stated) | 0% | -26% | -15% | 50µM* | ? | 1
O=[N+]([O-])c1ccc(N2CCCCC2)cc1 | 2% | -14% | 13% | -26% | -19% | 0
CC(=O)NC1=NC(=O)/C(=C/c2cn(C(C)=O)nc2-c2ccccc2)S1 | 6% | -4% | ? | -28% | 22µM* | -87*
SMILES | KDM4E inh | L3MBTL1 inh | HP1b binding inh | BAZ2B inh | JMJD2A Tudor | PI5P4K alpha inh
O=S(=O)(O)c1cccc2cccnc12 | nt | nt | 23% | nt | ? | nt
CS(=O)(=O)N1CCc2cc(C(=O)Nc3ccc(S(N)(=O)=O)cc3)ccc21 | nt | nt | 22% | 0% | -13% | nt
CCc1ccccc1Nc1nc(N)nc(CSc2nnnn2C)n1 | -1% | nt | 35% | ? | -7% | -2
CCc1ccc(O)c(N=Cc2cccc(C)c2O)c1 | ? | -1% | -3% | -34% | ? | nt
Cc1cccc(NC2(C(=O)O)CCCC2)c1 | nt | nt | -17% | nt | 35µM* | -22
c1ccc(-c2nnc(SCc3nc4ccccc4[nH]3)n2Cc2ccco2)cc1 | -20% | -4% | 2% | -7% | 32µM* | nt
Nc1cc([N+](=O)[O-])cc2oc(-c3ccccc3)cc12 | nt | nt | ? | 10µM* | 13µM* | 24
COc1ccccc1C(=O)NNC(=O)C(=O)N1CCCCC1 | nt | nt | 18% | ? | ? | -2
O=C(O)c1cc(-c2ccc(N3CCOCC3)cc2)nn1-c1ccc(F)cc1 | -12% | 5% | 11% | -9% | -3% | -12
Cc1ccc(-n2c(-c3ccccc3)n[nH]c2=S)cc1 | ? | 3% | -23% | ? | 2.2µM* | 9
CC(C)(C)NC(=O)CSc1nnc(NC(=O)CCn2cnc3ccccc3c2=O)s1 | 1% | 1% | 21% | 10% | 25µM* | -5
O=[N+]([O-])c1ccc(Cl)c(-c2ccc(/C=N/c3c(-c4ccco4)nc4ccccn34)o2)c1 | ? | -15% | ? | ? | ? | ?
Cc1nc[nH]c(=O)c1Br | 9% | 2% | 24% | 1% | -4% | -4
Cc1cnc2c(C(=O)O)cnn2c1 | -23% | nt | ? | ? | ? | 0
CC1(C)CC2CC(C)(CN2Cc2cccc([N+](=O)[O-])c2)C1 (configuration not stated) | nt | -4% | ? | ? | 20µM* | 1
Cc1ccc(C(=O)CC2(O)C(=O)N(Cc3ccccc3)c3ccccc32)o1 (configuration not stated) | 0% | 8%[11.4 µM] | 5% | -8% | -23% | -2
